# Only some compounds are listed: those with a hit (about 10% of all), similar ones and a draw of the others.
# HP1b chromo inh: HTS for Inhibitors of HP1-beta Chromodomain Interactions with Methylated Histone Tails; 0.56% of 390,000 active; Potency, µM (titrated, usually from 114 µM), inactives show top-dose activity change, negative = inhibition, hits mostly inhibitors; AlphaScreen HP1-beta / biotin-H3K9me3 peptide binding; Chromobox protein homolog 1 (Homo sapiens), P83916; AID 540317, 2011; also: potency is read from the fitted curve at half-maximal effect; nearly all actives have a fitted effect of over 70% in size
# Target sequence (P83916 whole entry, looked up): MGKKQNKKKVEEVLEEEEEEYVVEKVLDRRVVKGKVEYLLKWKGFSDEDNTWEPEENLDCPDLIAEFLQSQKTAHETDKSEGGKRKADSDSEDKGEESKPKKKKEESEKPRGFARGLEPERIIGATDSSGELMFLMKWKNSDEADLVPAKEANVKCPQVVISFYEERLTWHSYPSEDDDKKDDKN
#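 HP1-beta protein (50 nM final) preincubated 30 min at room temperature with biotinylated H3(1-18)K9me3 peptide (50 nM) in PBS pH 7.4, 0.01% Tween-20, then compound added for 30 min. AlphaScreen streptavidin donor/nickel chelate acceptor beads (10 ug/mL final), 30 min dark, luminescence read.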
# JMJD2A Tudor: qHTS Assay for Inhibitors of JMJD2A-Tudor Domain; Lysine-specific demethylase 4A (Homo sapiens), O75164; AlphaScreen JMJD2A-Tudor / H3K4me3 peptide binding; Potency, µM (highest dose often 114 µM), for inactives: at the top dose activity change, negative = inhibition, hits mostly inhibitors; 4.4% of 390,000 active; also: potency is read from the fitted curve at half-maximal effect; % is scaled to controls: 0 for no effect and ±100 for the full control effect; nearly all actives have a fitted effect of over 50% in size
# BAZ2B inh: qHTS Assay for Inhibitors of BAZ2B; AlphaScreen BAZ2B-H3K14Ac peptide displacement; Potency, µM (top dose mostly 114 µM), for the others: at the highest dose activity change, negative = inhibition, most hits filed as inhibitors; 4.4% of 360,000 active; AID 504333, 2011; also: potency is read from the fitted curve at half-maximal effect; % is scaled to controls: 0 for no effect and ±100 for the full control effect; nearly all actives have a fitted effect of over 60% in size
#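 BAZ2B 50 nM plus b-H3(5-23)K14Ac 50 nM, PBS pH 7.4/0.01% Tween-20, 30 min RT; compound added (max 110 uM), 30 min RT; streptavidin donor/Ni-chelate acceptor beads 10 ug/mL final, 20 min dark; AlphaScreen read.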
# Six1-Eya2 blk: qHTS Assay for Inhibitors of the Six1/Eya2 Interaction; Homeobox protein SIX1 (Homo sapiens) + Protein phosphatase EYA2 (Homo sapiens), …; AlphaScreen GST-Six1/His-Eya2 binding, biochemical; active compounds read low; activity change, % (concentration not given with the values); 0.56% of 360,000 active; AID 651725, 2012; in the data active = activity change below about -65%; inconclusive = mostly about -30% to -63%; also: % is scaled to controls: 0 for no effect and ±100 for the full control effect
#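 AlphaScreen luminescence read after one hour at 37 °C in darkness. Pin-transferred compounds met GST-Six1 and His-Eya2 protein (5X stock 250 nM/500 nM) plus glutathione donor and Ni-chelate acceptor beads (5X, 50 ug/mL).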
# G9a block: qHTS Assay for Inhibitors of Histone Lysine Methyltransferase G9a; 8.8% of 350,000 active; Potency, µM (series often up to 102 µM), without a hit: top-dose activity, negative = inhibition, most hits filed as inhibitors; G9a H3K9 monomethylation, AlphaScreen, 2 h; Histone-lysine N-methyltransferase EHMT2 (Homo sapiens), Q96KQ7; also: potency is read from the fitted curve at half-maximal effect; % is scaled to controls: 0 for no effect and ±100 for the full control effect; nearly all actives have a fitted effect of over 75% in size
# Target sequence (Q96KQ7 913-1193 limits assumed): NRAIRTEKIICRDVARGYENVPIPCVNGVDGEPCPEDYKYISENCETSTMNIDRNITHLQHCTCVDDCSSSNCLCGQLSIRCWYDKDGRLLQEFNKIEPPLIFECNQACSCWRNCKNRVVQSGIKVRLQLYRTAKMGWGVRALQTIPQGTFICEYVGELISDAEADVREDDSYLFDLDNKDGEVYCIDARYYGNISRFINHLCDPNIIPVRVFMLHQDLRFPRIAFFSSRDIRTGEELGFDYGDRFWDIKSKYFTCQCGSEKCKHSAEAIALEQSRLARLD
#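 Enzyme 20 nM + cpd, 15 min RT; add b-H3K9 pep 500 nM / SAM 20 uM; 2 h RT; anti-H3K9me1 Ab 0.5 ug/mL + SA donor / anti-rabbit acceptor beads 20 ug/mL each, 10 min; AlphaScreen read.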
# CtBP-E1A blk: qHTS Assay for Inhibitors of the CtBP/E1A Interaction; AlphaScreen GST-E1A/His-CtBP binding, 1536-well; active compounds read low; activity change, % (no concentration beside the values); 0.49% of 340,000 active; AID 651724, 2012; in the data active = activity change below about -65%; inconclusive = mostly about -30% to -63%; also: % is scaled to controls: 0 for no effect and ±100 for the full control effect
#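 Homogeneous bead-based format: GST-tagged E1A captured on glutathione donor beads, His-tagged CtBP on nickel acceptor beads; compounds precede bead addition by 2 h at 37 °C.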
# An asterisk follows results filed as active; ? = inconclusive; . = not tested or not shown; [ ] = dose if it differs, or a comment. Unless noted, calls follow the shape of the dose curve; as a rule, active = well fitted inhibition curve with a large enough effect; inconclusive = small, poorly fitted or top-dose-only effect; inactive = no such curve, though single readings can be large or run the other way.
SMILES,HP1b chromo inh,JMJD2A Tudor,BAZ2B inh,Six1-Eya2 blk,G9a block,CtBP-E1A blk
Cc1oc2ccc(O)c(CN3CCN(C)CC3)c2c1C(=O)Nc1ccc(C(C)C)cc1,44%,-18%,-15%,.,6%[59 µM],.
CCOC(=O)c1cnn(-c2cccc(F)c2)c1C1CCNCC1,24%,-8%,.,.,-50%[59 µM],.
Cc1ccc2cccc(OC(=O)c3c(F)cccc3Cl)c2n1,.,.,.,2,.,1
COc1ccc(-c2cc(C(F)(F)F)n3nc(C(=O)O)c(Cl)c3n2)cc1OC,15%,-17%,?,.,9%[59 µM],.
Cc1ccc(OCc2nc(C#N)c(NCCc3ccccc3)o2)cc1,-19%,-31%,?,.,?,.
CC(/C=C1\SC(=S)N(CC(=O)O)C1=O)=C\c1ccccc1,-1%,-17%,-16%,10,12%[59 µM],4
O=C(CSc1n[nH]c(-c2ccncc2)n1)Nc1ccccc1Cl,8%,-7%,7%,-2,50µM*,3
CCc1nnc(NS(=O)(=O)c2ccc(NC(=S)NC(=O)/C=C/c3ccc(OC)cc3)cc2)s1,?,32µM*,?,0,50µM*,15
COc1ccc(Nc2ccc(S(=O)(=O)N3CCCCCC3)cc2[N+](=O)[O-])cc1,25µM*,6.3µM*,10µM*,?,11µM*,-66*
CCN(c1ccccc1)S(=O)(=O)c1cccc(C(=O)Nc2cccc(C)n2)c1,.,.,.,-7,.,-10
O=C(NCc1ccco1)c1cccc(NC(=O)c2ccco2)c1,-2%,-29%,-32%,-19,56µM*,-25
CC(C)(CO)NCc1ccc(Br)cc1,3%,7.9µM*,-36%,-1,-23%,-11
Cc1[nH]n(-c2ccccc2)c(=O)c1N=Nc1ccc(Cl)cc1,-14%,?,?,-24,9%[0.501 µM],-25
CC(=O)c1ccc(S(=O)(=O)N2CCn3cccc3C2c2ccc(F)c(F)c2)cc1 (centres undefined),12%,-19%,-37%,.,?,.
COc1ccc(C(=O)NCc2n[nH]c(=S)n2-c2ccccc2)cc1OC,11%,6.3µM*,0%,0,?,5
COc1cc(O)c(C=NN2C(=O)CSC2=S)c(OC)c1,.,.,.,-87*,.,?
COc1cc(CN(CCc2c(C)[nH]c3ccc(C)cc23)C(=S)NC(C)(C)C)cc(OC)c1OC,?,50µM*,?,-24,?,-4
COc1cccc(OC)c1OCCN1CCCC1,19%,-22%,-5%,20,.,.
N#Cc1nc(N2CCCCC2)nc(N2CCCCC2)n1,41%[57 µM],8%[57.1 µM],.,.,.,.
Cc1cn2c(=O)cc(COC(=O)c3cccc(NC(=O)C(C)Oc4ccccc4)c3)nc2s1 (centres undefined),11%,-15%,-5%,.,23%[59 µM],.
Cc1ncc(CO)c(/C=N/Nc2ccc(C(F)(F)F)cn2)c1O,-24%[57 µM],?,20µM*,-75*,-3%,-96*
COC(=O)c1ccccc1NC(=O)Cn1nnc2sc(-c3ccccc3)cc2c1=O,30%,-7%,-22%,.,-3%[59 µM],.
COc1ccccc1N=Nc1c(C)[nH][nH]c1=O,-3%,-28%,?,-12,35µM*,-12
Cc1ccc(N2C(=O)c3ccccc3C2=O)c(C)c1,.,-4%,.,.,.,.
Cc1cccc(C(=O)N[C@H](C(=O)OCc2cc(=O)n3c(n2)sc2ccccc23)C(C)C)c1,-27%,?,40µM*,-10,-7%[59 µM],-6
SMILES,HP1b chromo inh,JMJD2A Tudor,BAZ2B inh,Six1-Eya2 blk,G9a block,CtBP-E1A blk
CC1=NN(c2nc(-c3ccc(C)cc3)cs2)C(=O)C1N=Nc1cccc(O)c1 (centres undefined),?,14µM*,?,-17,40µM*,-16
O=C(O)c1cnc(-c2ccccc2)nc1-c1ccccc1,28%,-15%,-24%,1,0%,3
O=C(C[n+]1ccccc1)N/N=C/c1ccc(Cl)c(Cl)c1,10%,22µM*,50µM*,-14,-7%,-17
CCOc1ccc(C2C(C(=O)c3ccco3)=C(O)C(=O)N2CCCn2ccnc2)cc1OCC (centres undefined),23%,-23%,?,2,?,3
COc1cc(/C=C/c2cc[n+](C)cc2)ccc1OCC(=O)Nc1ccccc1,14%,-9%,-21%,-1,13µM*,6
O=C(Nc1ccccc1N1CCCC1)c1cccc(F)c1,26%,-16%,?,-4,35µM*,-1
Cc1ccc(-c2nn(C)c(=O)c3ccccc23)cc1S(=O)(=O)NCCCN(C)C,33%,2%,5%,.,6%[59 µM],.
O=C(N/N=C\c1c(O)ccc2ccccc12)c1ccc(S(=O)(=O)N2CCCCC2)cc1,5%,?,-3%,-17,21%[59 µM],5
Nc1nc2c(c(=O)[nH]1)CN(Cc1ccccc1)CC2,67%,4%,6%,3,2%[12.7 µM],6
Cc1ccc(C(=O)c2cn(Cc3cccc(C)c3)c3nc(C)ccc3c2=O)cc1,28%,-12%,-17%,.,-27%[59 µM],.
O=C(CSc1nnc2c(n1)[nH]c1ccccc12)NCc1ccco1,19%,-29%,?,-11,10µM*,.
CCOC(=O)CC(C)(C)/C(C)=N/Nc1ccc([N+](=O)[O-])cc1[N+](=O)[O-],14µM*,?,7.1µM*,?,8.9µM*,?
O=C(CN1CCN(c2ccc(O)cc2)CC1)Nc1ccc(SC(F)F)cc1,-34%,?,?,3,2.2µM*,14
Cc1ccc(C(=O)Oc2c(S(=O)(=O)c3ccccc3)c(C)nn2-c2ccccc2)cc1,6%,14µM*,?,.,?,.
CCOC(=O)CNC(=O)CSc1nc2c(C)cccc2cc1CC,31%,-8%,0%,34,.,0

# Screening data as filed in PubChem BioAssay.
